{"source": "the supplement of paper PMC8728848", "binders": {"B1": {"name": "HBHA-Rv (Mycobacterium tuberculosum), P0A5P6 (protein)", "chain": "MAENSNIDDIKAPLLAALGAADLALATVNELITNLRERAEETRTDTRSRVEESRARLTKLQEDLPEQLTELREKFTAEELRKAAEGYLEAATSRYNELVERGEAALERLRSQQSFEEVSARAEGYVDQAVELTQEALGTVASQTRAVGERAAKLVGIELPKKAAPAKKAAPAKKAAPAKKAAAKKAPAKKAAAKKVTQK"}}, "test_in_all_cases": "glycan array binding signal (z-score within array); higher = stronger binding", "conditions_in_all_cases": "glycan notation: IUPAC condensed, linker removed", "key": {"[1]": {"biological_target": "Fuc(a1-2)Gal(b1-3)[Fuc(a1-4)]GlcNAc(b1-3)[Fuc(a1-3)[Gal(b1-4)]GlcNAc(b1-6)]Gal(b1-4)Glc", "in_short": "(§1)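 The binding signal is a Z-score computed within each array. Data were drawn from 3228 arrays in the Consortium for Functional Glycomics database, restricted to those with a known protein sequence. Scores were averaged over arrays of the same protein sequence at different concentrations or buffers, and over linkers, and negative values can be taken as non-binding.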"}, "[2]": {"biological_target": "Fuc(a1-2)Gal(b1-4)Glc6S", "in_short": "as §1"}, "[3]": {"biological_target": "Fuc(a1-2)Gal(b1-4)GlcNAc(b1-3)[Fuc(a1-3)[Gal(b1-4)]GlcNAc(b1-6)]Gal(b1-4)Glc", "in_short": "as §1"}, "[4]": {"biological_target": "Fuc(a1-2)Gal6S(b1-3)GlcNAc6S", "in_short": "as §1"}, "[5]": {"biological_target": "Fuc(a1-2)Gal6S(b1-4)Glc", "in_short": "as §1"}, "[6]": {"biological_target": "Fuc(a1-2)[Gal(a1-3)]Gal(b1-3)GlcNAc(b1-3)GalNAc", "in_short": "as §1"}, "[7]": {"biological_target": "Fuc(a1-2)[Gal(a1-3)]Gal(b1-4)GlcNAc(b1-3)GalNAc", "in_short": "as §1"}, "[8]": {"biological_target": "Fuc(a1-2)[Gal(a1-3)]Gal(b1-4)GlcNAc(b1-3)[Fuc(a1-2)[Gal(a1-3)]Gal(b1-4)GlcNAc(b1-6)]GalNAc", "in_short": "as §1"}, "[9]": {"biological_target": "Fuc(a1-2)[GalNAc(a1-3)]Gal(b1-4)Glc", "in_short": "as §1"}, "[10]": {"biological_target": "Fuc(a1-3)[Gal(b1-4)]Glc6S", "in_short": "as §1"}, "[11]": {"biological_target": "Fuc(a1-3)[Gal(b1-4)]GlcNAc(b1-3)GalNAc", "in_short": "as §1"}, "[12]": {"biological_target": "Fuc(a1-3)[Gal3S(b1-4)]Glc", "in_short": "as §1"}, "[13]": {"biological_target": "Fuc(a1-4)GlcNAc", "in_short": "as §1"}, "[14]": {"biological_target": "Gal(a1-3)Gal(b1-4)GlcNAc(b1-6)GalNAc", "in_short": "as §1"}, "[15]": {"biological_target": "Gal(b1-3)GlcNAc(b1-2)Man(a1-3)[GlcNAc(b1-4)][Gal(b1-3)GlcNAc(b1-2)Man(a1-6)]Man(b1-4)GlcNAc(b1-4)GlcNAc", "in_short": "as §1"}, "[16]": {"biological_target": "Gal(b1-3)GlcNAc(b1-3)Gal(b1-4)[Fuc(a1-3)]GlcNAc(b1-6)[Gal(b1-3)GlcNAc(b1-3)]Gal(b1-4)Glc", "in_short": "as §1"}, "[17]": {"biological_target": "Gal(b1-3)GlcNAc(b1-6)GalNAc", "in_short": "as §1"}, "[18]": {"biological_target": "Gal(b1-3)[Fuc(a1-4)]GlcNAc(b1-2)Man", "in_short": "as §1"}, "[19]": {"biological_target": "Gal(b1-4)GlcNAc(b1-2)Man", "in_short": "as §1"}, "[20]": {"biological_target": "Gal(b1-4)GlcNAc(b1-2)Man(a1-3)[Gal(b1-4)GlcNAc(b1-2)Man(a1-6)]Man(b1-4)GlcNAc(b1-4)GlcNAc", "in_short": "as §1"}, "[21]": {"biological_target": "Gal(b1-4)GlcNAc(b1-2)Man(a1-3)[Gal(b1-4)GlcNAc(b1-2)Man(a1-6)][GlcNAc(b1-4)]Man(b1-4)GlcNAc(b1-4)[Fuc(a1-6)]GlcNAc", "in_short": "as §1"}, "[22]": {"biological_target": "Gal(b1-4)GlcNAc(b1-2)Man(a1-3)[GlcNAc(b1-4)][Gal(b1-4)GlcNAc(b1-2)Man(a1-6)]Man(b1-4)GlcNAc(b1-4)GlcNAc", "in_short": "as §1"}, "[23]": {"biological_target": "Gal(b1-4)GlcNAc(b1-2)[Gal(b1-4)GlcNAc(b1-4)]Man(a1-3)[GlcNAc(b1-4)][Gal(b1-4)GlcNAc(b1-2)[Gal(b1-4)GlcNAc(b1-6)]Man(a1-6)]Man(b1-4)GlcNAc(b1-4)GlcNAc", "in_short": "as §1"}, "[24]": {"biological_target": "Gal(b1-4)GlcNAc(b1-2)[Gal(b1-4)GlcNAc(b1-6)]Man(a1-6)[GlcNAc(b1-4)][Gal(b1-4)GlcNAc(b1-2)[Gal(b1-4)GlcNAc(b1-4)]Man(a1-3)]Man(b1-4)GlcNAc(b1-4)[Fuc(a1-6)]GlcNAc", "in_short": "as §1"}, "[25]": {"biological_target": "Gal(b1-4)GlcNAc(b1-3)Gal(b1-4)GlcNAc(b1-3)Gal(b1-4)GlcNAc(b1-2)[Gal(b1-4)GlcNAc(b1-3)Gal(b1-4)GlcNAc(b1-3)Gal(b1-4)GlcNAc(b1-6)]Man(a1-6)[Gal(b1-4)GlcNAc(b1-3)Gal(b1-4)GlcNAc(b1-3)Gal(b1-4)GlcNAc(b1-2)Man(a1-3)]Man(b1-4)GlcNAc(b1-4)[Fuc(a1-6)]GlcNAc", "in_short": "as §1"}, "[26]": {"biological_target": "Gal(b1-4)GlcNAc(b1-3)Gal(b1-4)GlcNAc(b1-6)[Gal(b1-3)]GalNAc", "in_short": "as §1"}, "[27]": {"biological_target": "Gal(b1-4)GlcNAc(b1-3)[Fuc(a1-3)GlcNAc(b1-6)]Gal(b1-4)Glc", "in_short": "as §1"}}, "note": "Only a selection was taken, and the strongest signals are over-represented in it overall."}
{"binder": "B1", "values": [{"measurement": "glycan array binding signal (z-score)", "setting": "[1]", "value": -0.277}, {"measurement": "glycan array binding signal (z-score)", "setting": "[2]", "value": -0.121}, {"measurement": "glycan array binding signal (z-score)", "setting": "[3]", "value": -0.392}, {"measurement": "glycan array binding signal (z-score)", "setting": "[4]", "value": 4.34}, {"measurement": "glycan array binding signal (z-score)", "setting": "[5]", "value": 0.069}, {"measurement": "glycan array binding signal (z-score)", "setting": "[6]", "value": -0.259}, {"measurement": "glycan array binding signal (z-score)", "setting": "[7]", "value": -0.204}, {"measurement": "glycan array binding signal (z-score)", "setting": "[8]", "value": 2.82}, {"measurement": "glycan array binding signal (z-score)", "setting": "[9]", "value": 0.064}, {"measurement": "glycan array binding signal (z-score)", "setting": "[10]", "value": -0.398}, {"measurement": "glycan array binding signal (z-score)", "setting": "[11]", "value": -0.275}, {"measurement": "glycan array binding signal (z-score)", "setting": "[12]", "value": -0.017}, {"measurement": "glycan array binding signal (z-score)", "setting": "[13]", "value": 20}, {"measurement": "glycan array binding signal (z-score)", "setting": "[14]", "value": 0.154}, {"measurement": "glycan array binding signal (z-score)", "setting": "[15]", "value": 0.595}, {"measurement": "glycan array binding signal (z-score)", "setting": "[16]", "value": -0.453}, {"measurement": "glycan array binding signal (z-score)", "setting": "[17]", "value": -0.248}, {"measurement": "glycan array binding signal (z-score)", "setting": "[18]", "value": 1.28}, {"measurement": "glycan array binding signal (z-score)", "setting": "[19]", "value": 1.37}, {"measurement": "glycan array binding signal (z-score)", "setting": "[20]", "value": 0.061}, {"measurement": "glycan array binding signal (z-score)", "setting": "[21]", "value": -0.352}, {"measurement": "glycan array binding signal (z-score)", "setting": "[22]", "value": -0.309}, {"measurement": "glycan array binding signal (z-score)", "setting": "[23]", "value": -0.455}, {"measurement": "glycan array binding signal (z-score)", "setting": "[24]", "value": -0.428}, {"measurement": "glycan array binding signal (z-score)", "setting": "[25]", "value": -0.41}, {"measurement": "glycan array binding signal (z-score)", "setting": "[26]", "value": -0.399}, {"measurement": "glycan array binding signal (z-score)", "setting": "[27]", "value": -0.398}]}
